The source of these data is PubChem BioAssay (EPA / NIEHS).

The nature of experiment [1]: Tanguay_ZF_120hpf_DP24: Oregon State University Tanguay Lab 24 Hour Post-fertilization zebrafish Assay for Delayed Development (AID 2284390). The protocol: (§1) Tanguay_ZF_120hpf is a whole embryo, multiplexed endpoint assay using zebrafish larvae exposed for 120 hours post fertilization on a 96-well plate.Tanguay_ZF_120hpf_DP24 is one of one assay component(s) measured or calculated from the Tanguay_ZF_120hpf assay. It is designed to make measurements of zebrafish development as detected with brightfield microscopy of developing zebrafish embryos.Data from the assay component Tanguay_ZF_120hpf_DP24 was analyzed into 1 assay endpoints. This assay endpoint, Tanguay_ZF_120hpf_DP24, was analyzed in the positive analysis fitting direction relative to DMSO as the negative control and baseline of activity. […]
(§2) Zebrafish husbandry: Tropical 5D wild-type adult zebrafish were housed in at an approximate density of 1000 per 100 gallon tank at the Sinnhuber Aquatic Research Laboratory, Oregon State University, Corvallis, OR. […] At 24 hpf, embryos were assessed for photomotor response using a custom photomotor response analysis tool (PRAT) and for developmental toxicity endpoints (MO24: mortality at 24 hpf, DP: developmental progression, SM: spontaneous movement, and NC: notochord distortion). At 120 hpf, locomotor activity was measured using Viewpoint Zebralab and assessed for 13 endpoints. […] If mortality occurred for an embryo (at either 24 or 120 hpf), the non-mortality endpoints were not measured.

Experiment [2] in a line: Tanguay_ZF_120hpf_CRAN: Oregon State University Tanguay Lab 120 Hour Post-fertilization zebrafish Assay for Craniofacial Malformation (AID 2284397). Summed up: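 Dechorionated Tropical 5D wild-type zebrafish embryos, one per well, were statically exposed from 6 to 120 hpf at 28C in 0.64% DMSO, with 5uM trimethyltin chloride as positive control. Craniofacial malformation was scored present/absent by brightfield microscopy, relative to DMSO.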

Experiment [3] is described as follows: Tanguay_ZF_120hpf_AXIS: Oregon State University Tanguay Lab 120 Hour Post-fertilization zebrafish Assay for Axial Malformation (AID 2284398). Summed up: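 Dechorionated 5D wild-type zebrafish embryos exposed statically, one per well, from 6 to 120 hpf at 28C, 0.64% DMSO. Axial malformation scored as present/absent by brightfield microscopy at 120 hpf; dead embryos not scored.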

Experiment [4] in a line: Tanguay_ZF_120hpf_MORT: Oregon State University Tanguay Lab 120 Hour Post-fertilization zebrafish Assay for Mortality (AID 2284399). The protocol:
as §1, with “plate.Tanguay_ZF_120hpf_MORT” for “plate.Tanguay_ZF_120hpf_DP24”, “Tanguay_ZF_120hpf_MORT” for “Tanguay_ZF_120hpf_DP24”, “Tanguay_ZF_120hpf_MORT,” for “Tanguay_ZF_120hpf_DP24,”
as §2

The nature of experiment [5]: Tanguay_ZF_120hpf_EDEM: Oregon State University Tanguay Lab 120 Hour Post-fertilization zebrafish Assay for Edema Malformation (AID 2284400). Summed up:
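Dechorionated Tropical 5D wild-type embryos, one per well, statically exposed from 6 to 120 hpf at 28C in 0.64% DMSO. Edema scored present/absent by brightfield microscopy at 120 hpf; dead embryos not scored; fit versus DMSO.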

A short description of experiment [6]: Tanguay_ZF_120hpf_BRN: Oregon State University Tanguay Lab 120 Hour Post-fertilization zebrafish Assay for Brain Region Malformation (AID 2284402). On the procedure: as §1, with “plate.Tanguay_ZF_120hpf_BRN” for “plate.Tanguay_ZF_120hpf_DP24”, “Tanguay_ZF_120hpf_BRN” for “Tanguay_ZF_120hpf_DP24”, “Tanguay_ZF_120hpf_BRN,” for “Tanguay_ZF_120hpf_DP24,”
as §2

Experiment [7] in a line: Tanguay_ZF_120hpf_TCHR: Oregon State University Tanguay Lab 120 Hour Post-fertilization zebrafish Assay for Touch Responsive (AID 2284403). A digest of the protocol:
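Dechorionated Tropical 5D wild-type zebrafish embryos, one per well from 6 hpf, were statically exposed to 120 hpf at 28 °C (0.64% DMSO). Touch response was scored present/absent at 120 hpf and not scored in dead larvae.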

A short description of experiment [8]: Tanguay_ZF_120hpf_ANY: Oregon State University Tanguay Lab 120 Hour Post-fertilization zebrafish Assay for Any Mortality and Malformation (AID 2284404). On the procedure: as §1, with “plate.Tanguay_ZF_120hpf_ANY” for “plate.Tanguay_ZF_120hpf_DP24”, “developmental malformations and mortality” for “zebrafish development”, “and combines scoring from 13 other assay components measuring more specific morphologies.Data” for “of developing zebrafish embryos.Data”, “Tanguay_ZF_120hpf_ANY” for “Tanguay_ZF_120hpf_DP24”, “Tanguay_ZF_120hpf_ANY,” for “Tanguay_ZF_120hpf_DP24,”
Zebrafish husbandry: Tropical 5D wild-type adult zebrafish were housed in at an approximate density of 1000 per 100 gallon tank at the Sinnhuber Aquatic Research Laboratory, Oregon State University, Corvallis, OR. […] At 24 hpf, embryos were assessed for photomotor response using a custom photomotor response analysis tool (PRAT) and for developmental toxicity endpoints (MO24: mortality at 24 hpf, DP: developmental progression, SM: spontaneous movement, and NC: notochord distortion). At 120 hpf, locomotor activity was measured using Viewpoint Zebralab and assessed for 13 endpoints. […]

A short description of experiment [9]: CCTE_Padilla_ZF_Score.Craniofacial: CCTE's 144 Hour Post-fertilization zebrafish Assay Score for Craniofacial Malformation, Padilla Lab (AID 2284405). A digest of the protocol:
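Wild-type zebrafish embryos (with chorions), one per well in 10% Hanks', were dosed at 6–8 hpf in sealed plates and kept at 26C. They were rinsed at 5 dpf. At 6 dpf two blinded assessors scored craniofacial malformations by brightfield stereomicroscopy.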

A short description of experiment [10]: CCTE_Padilla_ZF_Score.Edema: CCTE's 144 Hour Post-fertilization zebrafish Assay Score for Edema Malformation, Padilla Lab (AID 2284406). Summed up: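 Wild-type zebrafish embryos, one per well in Hanks' solution, dosed at 6-8 hpf, sealed and reared at 26C on a 14:10 h cycle; rinsed on 5 dpf. At 6 dpf, blinded assessors scored edema by stereomicroscopy.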

Molecules are shown by their SMILES. Active and inactive are the calls of the source. Rule for the calls: active = hit-call score of the fitted dose curve at least 0.9, where 1 is the maximum; inactive = score below 0.9.

On to `O=C(O)C(F)(F)C(F)(F)C(F)(F)C(F)(F)C(=O)O`, for which the call in experiment [1], in [2], in [3], in [4], in experiment [5] and in experiment [6] was inactive. The compound was called inactive in [7], in experiment [8], in [9] and in experiment [10].
The AC50 is the concentration giving half of the maximal activity seen. As to `C[N+](C)(C)CCCNS(=O)(=O)C(F)(F)C(F)(F)C(F)(F)C(F)(F)C(F)(F)C(F)(F)C(F)(F)C(F)(F)F`, the AC50 in experiment [1] was 89.2 µM (active); in experiment [2], 70.4 µM (active); in [5] it was 67.1 µM (active); in experiment [8], 80 µM (active). The compound was classed as inactive in experiment [3], in experiment [4], in experiment [6], in [7], in experiment [9] and in experiment [10].
